Reference: paper PMC11062922 (Nature Chemical Biology, 2023)
Read-outs that look alike come from different tables or passages of the source.

How the values were obtained:
AURKA = test system: AURKA; set-up: species or system human, MV4-11 + K-562 + COLO205 + SK-N-BE2 + OVCAR-8; settings: read-out: apparent Kd; compound concentrations: 100 nM and 1000 nM (sheet 'Samples'), CATDS: 0.171682106860061; n = 1
AURKB = test system: AURKB; set-up: species or system human, MV4-11 + K-562 + COLO205 + SK-N-BE2 + OVCAR-8; settings: read-out: apparent Kd; compound concentrations: 100 nM and 1000 nM (sheet 'Samples'), CATDS: 0.172202722003443; n = 1
CDC42 = test system: CDC42; set-up: species or system human, MV4-11 + K-562 + COLO205 + SK-N-BE2 + OVCAR-8; settings: read-out: apparent Kd; compound concentrations: 100 nM and 1000 nM (sheet 'Samples'), CATDS: 0.132933221213999; n = 1
GSK3A = test system: GSK3A; set-up: species or system human, MV4-11 + K-562 + COLO205 + SK-N-BE2 + OVCAR-8; settings: read-out: apparent Kd, compound concentrations: 100 nM and 1000 nM (sheet 'Samples'), n = 1
GSK3B = test system: GSK3B; set-up: species or system human, MV4-11 + K-562 + COLO205 + SK-N-BE2 + OVCAR-8; settings: read-out: apparent Kd, compound concentrations: 100 nM and 1000 nM (sheet 'Samples'), n = 1
BUB1 = test system: BUB1; set-up: species or system human, MV4-11 + K-562 + COLO205 + SK-N-BE2 + OVCAR-8; settings: read-out: apparent Kd, compound concentrations: 100 nM and 1000 nM (sheet 'Samples'), n = 1
CDC42BPA = test system: CDC42BPA; set-up: species or system human, MV4-11 + K-562 + COLO205 + SK-N-BE2 + OVCAR-8; settings: read-out: apparent Kd; compound concentrations: 100 nM and 1000 nM (sheet 'Samples'), CATDS: 2.9689579346921902E-2; n = 1
CDC42BPB = test system: CDC42BPB; set-up: species or system human, MV4-11 + K-562 + COLO205 + SK-N-BE2 + OVCAR-8; settings: read-out: apparent Kd; compound concentrations: 100 nM and 1000 nM (sheet 'Samples'), CATDS: 2.9604428475736501E-2; n = 1
CDC42BPG = test system: CDC42BPG; set-up: species or system human, MV4-11 + K-562 + COLO205 + SK-N-BE2 + OVCAR-8; settings: read-out: apparent Kd; compound concentrations: 100 nM and 1000 nM (sheet 'Samples'), CATDS: 3.5199852415490701E-2; n = 1
CDC7 = test system: CDC7; set-up: species or system human, MV4-11 + K-562 + COLO205 + SK-N-BE2 + OVCAR-8; settings: read-out: apparent Kd; compound concentrations: 100 nM and 1000 nM (sheet 'Samples'), CATDS: 2.6746378417374699E-2; n = 1
CDK4 = test system: CDK4; set-up: species or system human, MV4-11 + K-562 + COLO205 + SK-N-BE2 + OVCAR-8; settings: read-out: apparent Kd; compound concentrations: 100 nM and 1000 nM (sheet 'Samples'), CATDS: 2.4664855297043799E-2; n = 1
CLK4 = test system: CLK4; set-up: species or system human, MV4-11 + K-562 + COLO205 + SK-N-BE2 + OVCAR-8; settings: read-out: apparent Kd; compound concentrations: 100 nM and 1000 nM (sheet 'Samples'), CATDS: 2.52027212323017E-2; n = 1
DYRK1A = test system: DYRK1A; set-up: species or system human, MV4-11 + K-562 + COLO205 + SK-N-BE2 + OVCAR-8; settings: read-out: apparent Kd; compound concentrations: 100 nM and 1000 nM (sheet 'Samples'), CATDS: 2.7886290868283401E-2; n = 1
NNT = test system: NNT; set-up: species or system human, MV4-11 + K-562 + COLO205 + SK-N-BE2 + OVCAR-8; settings: read-out: apparent Kd; compound concentrations: 100 nM and 1000 nM (sheet 'Samples'), CATDS: 2.2589714418096801E-2; n = 1
PIM1 = test system: PIM1; set-up: species or system human, MV4-11 + K-562 + COLO205 + SK-N-BE2 + OVCAR-8; settings: read-out: apparent Kd; compound concentrations: 100 nM and 1000 nM (sheet 'Samples'), CATDS: 3.4638112150075201E-2; n = 1
PKN1 = test system: PKN1; set-up: species or system human, MV4-11 + K-562 + COLO205 + SK-N-BE2 + OVCAR-8; settings: read-out: apparent Kd; compound concentrations: 100 nM and 1000 nM (sheet 'Samples'), CATDS: 6.9293964383533801E-2; n = 1
PKN2 = test system: PKN2; set-up: species or system human, MV4-11 + K-562 + COLO205 + SK-N-BE2 + OVCAR-8; settings: read-out: apparent Kd; compound concentrations: 100 nM and 1000 nM (sheet 'Samples'), CATDS: 0.13828274878435901; n = 1
PKN3 = test system: PKN3; set-up: species or system human, MV4-11 + K-562 + COLO205 + SK-N-BE2 + OVCAR-8; settings: read-out: apparent Kd; compound concentrations: 100 nM and 1000 nM (sheet 'Samples'), CATDS: 2.6445492378014E-2; n = 1
PRKACA = test system: PRKACA; set-up: species or system human, MV4-11 + K-562 + COLO205 + SK-N-BE2 + OVCAR-8; settings: read-out: apparent Kd; compound concentrations: 100 nM and 1000 nM (sheet 'Samples'), CATDS: 2.2371204771335199E-2; n = 1
PRKCA = test system: PRKCA; set-up: species or system human, MV4-11 + K-562 + COLO205 + SK-N-BE2 + OVCAR-8; settings: read-out: apparent Kd; compound concentrations: 100 nM and 1000 nM (sheet 'Samples'), CATDS: 3.9494099322939E-2; n = 1
PRKCB = test system: PRKCB; set-up: species or system human, MV4-11 + K-562 + COLO205 + SK-N-BE2 + OVCAR-8; settings: read-out: apparent Kd; compound concentrations: 100 nM and 1000 nM (sheet 'Samples'), CATDS: 4.76963750103866E-2; n = 1
PRKCD = test system: PRKCD; set-up: species or system human, MV4-11 + K-562 + COLO205 + SK-N-BE2 + OVCAR-8; settings: read-out: apparent Kd; compound concentrations: 100 nM and 1000 nM (sheet 'Samples'), CATDS: 6.0948363535237499E-2; n = 1
PRKCI = test system: PRKCI; set-up: species or system human, MV4-11 + K-562 + COLO205 + SK-N-BE2 + OVCAR-8; settings: read-out: apparent Kd; compound concentrations: 100 nM and 1000 nM (sheet 'Samples'), CATDS: 3.5414471461485103E-2; n = 1
PRKCQ = test system: PRKCQ; set-up: species or system human, MV4-11 + K-562 + COLO205 + SK-N-BE2 + OVCAR-8; settings: read-out: apparent Kd; compound concentrations: 100 nM and 1000 nM (sheet 'Samples'), CATDS: 2.3037545247832199E-2; n = 1
PRKG1 = test system: PRKG1; set-up: species or system human, MV4-11 + K-562 + COLO205 + SK-N-BE2 + OVCAR-8; settings: read-out: apparent Kd; compound concentrations: 100 nM and 1000 nM (sheet 'Samples'), CATDS: 3.8596421043345E-2; n = 1
PRKX;PRKY = test system: PRKX;PRKY; set-up: species or system human, MV4-11 + K-562 + COLO205 + SK-N-BE2 + OVCAR-8; settings: read-out: apparent Kd; compound concentrations: 100 nM and 1000 nM (sheet 'Samples'), CATDS: 4.0324961931199298E-2; n = 1
Q6ZSR9 = Q6ZSR9 (human, UniProt Q6ZSR9); set-up: species or system MV4-11 + K-562 + COLO205 + SK-N-BE2 + OVCAR-8; settings: read-out: apparent Kd; compound concentrations: 100 nM and 1000 nM (sheet 'Samples'), CATDS: 2.23637013148167E-2; n = 1
ROCK1 = test system: ROCK1; set-up: species or system human, MV4-11 + K-562 + COLO205 + SK-N-BE2 + OVCAR-8; settings: read-out: apparent Kd; compound concentrations: 100 nM and 1000 nM (sheet 'Samples'), CATDS: 0.20486846489085001; n = 1
ROCK2 = test system: ROCK2; set-up: species or system human, MV4-11 + K-562 + COLO205 + SK-N-BE2 + OVCAR-8; settings: read-out: apparent Kd; compound concentrations: 100 nM and 1000 nM (sheet 'Samples'), CATDS: 0.25564914108925302; n = 1
RPS6KA3 = test system: RPS6KA3; set-up: species or system human, MV4-11 + K-562 + COLO205 + SK-N-BE2 + OVCAR-8; settings: read-out: apparent Kd; compound concentrations: 100 nM and 1000 nM (sheet 'Samples'), CATDS: 2.2411381111350701E-2; n = 1
RPS6KA4 = test system: RPS6KA4; set-up: species or system human, MV4-11 + K-562 + COLO205 + SK-N-BE2 + OVCAR-8; settings: read-out: apparent Kd; compound concentrations: 100 nM and 1000 nM (sheet 'Samples'), CATDS: 2.93060004016619E-2; n = 1
RPS6KA5 = test system: RPS6KA5; set-up: species or system human, MV4-11 + K-562 + COLO205 + SK-N-BE2 + OVCAR-8; settings: read-out: apparent Kd; compound concentrations: 100 nM and 1000 nM (sheet 'Samples'), CATDS: 7.09289008095534E-2; n = 1
RPS6KB1 = test system: RPS6KB1; set-up: species or system human, MV4-11 + K-562 + COLO205 + SK-N-BE2 + OVCAR-8; settings: read-out: apparent Kd; compound concentrations: 100 nM and 1000 nM (sheet 'Samples'), CATDS: 3.4363243173278199E-2; n = 1
CAMK2B = test system: CAMK2B; set-up: species or system human, MV4-11 + K-562 + COLO205 + SK-N-BE2 + OVCAR-8; settings: read-out: apparent Kd; compound concentrations: 100 nM and 1000 nM (sheet 'Samples'), CATDS: 0.32138183230231099; n = 1
FN3K = test system: FN3K; set-up: species or system human, MV4-11 + K-562 + COLO205 + SK-N-BE2 + OVCAR-8; settings: read-out: apparent Kd; compound concentrations: 100 nM and 1000 nM (sheet 'Samples'), CATDS: 0.15794853926882399; n = 1
ICK = test system: ICK; set-up: species or system human, MV4-11 + K-562 + COLO205 + SK-N-BE2 + OVCAR-8; settings: read-out: apparent Kd; compound concentrations: 100 nM and 1000 nM (sheet 'Samples'), CATDS: 0.184620648021635; n = 1
MAPKAPK2 = test system: MAPKAPK2; set-up: species or system human, MV4-11 + K-562 + COLO205 + SK-N-BE2 + OVCAR-8; settings: read-out: apparent Kd; compound concentrations: 100 nM and 1000 nM (sheet 'Samples'), CATDS: 0.25784854376508698; n = 1

Q6ZSR9, sequence (Q6ZSR9 whole entry, looked up): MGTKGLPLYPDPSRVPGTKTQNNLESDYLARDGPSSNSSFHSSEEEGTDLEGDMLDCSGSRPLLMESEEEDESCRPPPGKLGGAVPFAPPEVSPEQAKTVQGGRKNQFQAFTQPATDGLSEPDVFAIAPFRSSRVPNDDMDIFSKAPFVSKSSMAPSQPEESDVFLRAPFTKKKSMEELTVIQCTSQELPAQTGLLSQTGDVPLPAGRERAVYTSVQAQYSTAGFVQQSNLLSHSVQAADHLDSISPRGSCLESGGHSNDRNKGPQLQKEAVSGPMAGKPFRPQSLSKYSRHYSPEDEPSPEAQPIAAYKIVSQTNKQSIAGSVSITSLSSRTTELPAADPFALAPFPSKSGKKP

SMILES: Cc1[nH]nc2c1N=C(c1ccccc1F)c1cc(C#N)ccc1N2 [RO0275062-000]
- potency estimated from few doses (AURKA): 496 nM
- potency estimated from few doses (AURKB): 492 nM
- potency estimated from few doses (CDC42): 1240 nM
- potency estimated from few doses (GSK3A; CATDS: 0.398799931633807): 88.7 nM
- potency estimated from few doses (GSK3B; CATDS: 0.29957385679939402): 143 nM

SMILES: CCn1c(-c2nonc2N)nc2cncc(C(=O)NCCNC)c21 [GW876790X]
- potency estimated from few doses (BUB1; CATDS: 2.1802873020005002E-2): 2400 nM
- potency estimated from few doses (CDC42BPA): 783 nM
- potency estimated from few doses (CDC42BPB): 790 nM
- potency estimated from few doses (CDC42BPG): 498 nM
- potency estimated from few doses (CDC7): 1080 nM
- potency estimated from few doses (CDK4): 1430 nM
- potency estimated from few doses (CLK4): 1320 nM
- potency estimated from few doses (DYRK1A): 944 nM
- potency estimated from few doses (GSK3A; CATDS: 3.2478486549428802E-2): 612 nM
- potency estimated from few doses (GSK3B; CATDS: 2.76286010769239E-2): 971 nM
- potency estimated from few doses (NNT): 2030 nM
- potency estimated from few doses (PIM1): 519 nM
- potency estimated from few doses (PKN1): 118 nM
- potency estimated from few doses (PKN2): 35.1 nM
- potency estimated from few doses (PKN3): 1120 nM
- potency estimated from few doses (PRKACA): 2120 nM
- potency estimated from few doses (PRKCA): 378 nM
- potency estimated from few doses (PRKCB): 249 nM
- potency estimated from few doses (PRKCD): 152 nM
- potency estimated from few doses (PRKCI): 491 nM
- potency estimated from few doses (PRKCQ): 1870 nM
- potency estimated from few doses (PRKG1): 399 nM
- potency estimated from few doses (PRKX;PRKY): 361 nM
- potency estimated from few doses (Q6ZSR9): 2130 nM
- potency estimated from few doses (ROCK1): 19.1 nM
- potency estimated from few doses (ROCK2): 13.9 nM
- potency estimated from few doses (RPS6KA3): 2110 nM
- potency estimated from few doses (RPS6KA4): 813 nM
- potency estimated from few doses (RPS6KA5): 113 nM
- potency estimated from few doses (RPS6KB1): 529 nM

SMILES: CSc1ccc(-c2nc3n(c2-c2ccncc2)CCC3)cc1 [SKF-105561]
- potency estimated from few doses (BUB1; CATDS: 0.15968057437579899): 2300 nM
- potency estimated from few doses (CAMK2B): 557 nM
- potency estimated from few doses (FN3K): 2370 nM
- potency estimated from few doses (ICK): 1580 nM
- potency estimated from few doses (MAPKAPK2): 803 nM
